SW480 rerep = inducers of DNA re-replication in SW480 colon cancer cells | SW480 DNA re-replication, Hoechst DNA content imaging, 48 h | Potency, µM (doses to about 46.1 µM), usual class: activators | 1.8% of 340,000 active | AID 624297; note: nearly all actives have a fitted effect of over 55% in size
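First, 250 cells per well were seeded. Next, compound or vehicle (23 nL) was pinned in, plates sat 48 hr at 37 C. Finally Hoechst was added for 40 min before fluorescence scanning.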
TDP1 cell noCPT = qHTS for Inhibitors of human tyrosyl-DNA phosphodiesterase 1 (TDP1): qHTS in cells in absence of CPT; Potency, µM (titrated, usually from 46.2 µM), usual class: inhibitors; DT40 Tdp1-/- hTDP1 cells, no CPT, ATP luminescence, 48 h; 15% of 420,000 active; note: nearly all actives have a fitted effect of over 55% in size
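Chicken DT40 Tdp1-/- cells stably complemented with human TDP1 were seeded at 400 cells/well with DMSO in place of 20 nM camptothecin. After compound pinning, cells grew at least 48 hr at 37 °C; viability read by CellTiter-Glo luminescence.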
TDP1 cell CPT = DT40-hTDP1 cell growth loss with CPT. chicken DT40 Tdp1-/-;hTDP1 cells + 20 nM CPT, ATP luminescence, 48 h. Potency, µM (doses to about 46.2 µM), actives largely listed as inhibitors. 12% of 420,000 active; note: nearly all actives have a fitted effect of over 55% in size
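Chicken DT40 Tdp1-/- cells complemented with human TDP1, 400 cells/well, exposed to compounds plus 20 nM camptothecin for at least 48 h at 37 C; viability read as ATP content by CellTiter-Glo luminescence.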
BCR signal inh = blocks chronic active B-cell receptor signaling; 0.05% of 340,000 active; ABC-DLBCL IkBa-CBG/CBR reporter, luminescence ratio, 4 h; Potency, µM (doses to about 46.1 µM), hits mostly inhibitors; AID 493014; active = well fitted inhibition curve with a large enough effect in the signal ratio, with a control signal flat, not every such curve was filed as active; inconclusive = small, poorly fitted or top-dose-only effect, or effect the other way, or a change in a side signal; the % refers to the signal ratio
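Compounds up to 46 uM were incubated four hours with TMD8 cells whose green CBG68 luciferase is fused to IkappaBalpha; red CBR luminescence normalised the signal, and concentration-effect curves were fitted to fusion, red and ratio data.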
IL-1B inflam inh = inflammasome signaling inhibition, IL-1 beta readout. THP-1 LPS/ATP IL-1B secretion, AlphaLISA, 16 h; hits give low values. activity change, % at 57.5 µM. 4.7% of 360,000 active; in the data active = activity change below about -50%; inconclusive = mostly about -30% to -49%
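Secreted IL-1B measured by AlphaLISA bead assay after 16 h compound exposure of THP-1 cells; compounds (final up to 57.5 uM) added 1 h before LPS (250 ng/mL) and ATP (1.25 mM) stimulation; lower signal means less secretion.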
MCF10A rereplic = inducers of DNA re-replication in MCF 10A breast cells. MCF 10A DNA re-replication, Hoechst nuclear intensity, 48 h. Potency, µM (top dose mostly 46.1 µM), actives largely listed as activators. 2.9% of 350,000 active. AID 624296; note: nearly all actives have a fitted effect of over 50% in size
A number is an active result; 0 = inactive; ? = inconclusive; - = not tested or not shown; [ ] = another dose, or the depositor's remark. In the library only some 19% were active in any assay of this set; here they are far more common. Unless noted, calls come from the whole dose curve; as a rule, active = well fitted curve in the direction sought with a large enough effect; inconclusive = small, poorly fitted or top-dose-only effect, or another doubt; inactive = no such curve, though single readings can be large; an effect the other way counts as inactive or inconclusive.

SMILES	SW480 rerep	TDP1 cell noCPT	TDP1 cell CPT	BCR signal inh	IL-1B inflam inh	MCF10A rereplic
COc1ccc(NC(=S)N2CCN(C(c3ccccc3)c3ccccc3)CC2)c(OC)c1	0	18µM	15µM	?	-59	0
O=C(c1ccc(NC(=O)C(c2ccccc2)c2ccccc2)cc1)c1ccc(C(=O)O)c(C(=O)O)c1	0[9.22 µM]	0	0	0	0	0
COc1cc(C2C(=O)N(C3CCCCCC3)CC(=O)N2CCC2=CCCCC2)ccc1OC(C)C (centres undefined)	-	21µM	18µM	?	-	-
CCS(=O)(=O)c1ncc(N(Cc2ccco2)Cc2sccc2C)c(C(=O)Nc2cc(C)ccc2C)n1	-	21µM	?	-	-	-
COc1ccccc1CNC(=O)C(Cc1c[nH]c2ccccc12)NC(=O)OCc1ccccc1 (centres undefined)	0	18µM	?	0	0	0
COc1ccccc1Oc1cc(C#N)c(C#N)cc1-n1nnc2ccccc21	0	18.4µM	23.1µM	0	?	0
Cc1cccc(NC(=O)CNC(=O)COc2ccc(C(=O)c3ccc(F)cc3)cc2)c1C	?	10.3µM	18.4µM	0	0	14.6µM
O=C(Nc1ccccc1Cl)C1CCCN(S(=O)(=O)c2cccc3cccnc23)C1 (centres undefined)	0	?	?	0	0	?
O=c1cc(CN2CCN(Cc3ccccc3)CC2)c2cc3c(cc2o1)CCC3	0	18µM	?	0	-69	0
c1ccc2c(c1)ncn2CCn1cnc2ccccc21	0	0	0	0	0	0
Cc1cc(C)c(NC(=O)CSc2nc(=O)n(Cc3ccncc3)c3c2CCC3)c(C)c1	-	0	0	0	-	-
COc1ccc(CN2C(=O)COc3ccccc32)cc1	0	0	0	0	0	0
C=CC[C@@H](CC(=O)N[C@H](CO)Cc1ccccc1)C(=O)N[C@@H](C)COC(=O)[C@@H](CC=C)CC(=O)OC(C)(C)C	0	0	?	0	0	0
CC1CCn2c(nc3cc(C(=O)NCc4ccccc4)ccc32)C1 (centres undefined)	-	0	0	-	-	-
O=C(NCc1ccco1)c1cc(-c2cccs2)on1	0	14µM	8.9µM	?	0	0
CCNC(=S)NNC(=O)c1cc(-c2ccc(OCC)cc2)nc2ccccc12	?	4.47µM	5.01µM	?	0	0
CCOc1ccc2nc(NC(=O)C3CCCO3)sc2c1 (centres undefined)	0	0	0	0	?	0
CC(C)CC(N)c1csc(NC(=O)Nc2ccccc2Cc2ccccc2)n1 (centres undefined)	-	12µM	12µM	-	?	-
CCCCC1C(=O)CC[C@H]2[C@@H]1CC(=O)[C@@H]2C/C=C\CCCC(=O)O (some centres undefined)	1.84µM	20.6µM	?	20.6µM	?	0
C=CCNc1nc(NCc2ccccc2)c(C#N)c2c1CN(C)CC2	0	?	18.4µM	?	?	?
CN1CC=C2C(C#N)=C(N)C(C#N)(C#N)[C@H](c3cccc(Cl)c3)C2C1 (some centres undefined)	0	23µM	?	0	0	0
CCOC(=O)N1CCN(C(=O)CSC2=NS(=O)(=O)c3cc(F)ccc3N2)CC1	0	0	0	0	0	?
Cn1c(=O)n(C)c2cc([N+](=O)[O-])c(N3CCN(C(=O)c4ccccc4)CC3)cc21	0	18.4µM	14.6µM	0	0	0
COc1ccccc1/C=C1\SC(=S)N(CCC(=O)Nc2cccc(O)c2)C1=O	0	?	0	?	0	10µM
Cc1cc(=O)c2c(C)ccc(C)c2[nH]1	0	9.2µM	?	0	0	0
SMILES	SW480 rerep	TDP1 cell noCPT	TDP1 cell CPT	BCR signal inh	IL-1B inflam inh	MCF10A rereplic
Cc1ccc(Cl)cc1NC(=O)Cn1c(=O)cc(C)c2c(C)nn(C)c21	-	?	12µM	-	-	-
COc1cccc(NC(=O)CSc2nc3ccccc3nc2N2CCOCC2)c1	0	?	?	?	?	0
COc1cc(/C=N/N2CCN(C3c4ccccc4-c4ccccc43)CC2)cc(OC)c1OC	0	14.6µM	16.4µM	0	0	0
CCc1ccc(Sc2cc(C(=O)NCCN3CCOCC3)c3ccccc3n2)cc1	0	15µM	?	0	?	?
Cc1ccc(C)c(N2CCN(C(=O)C3CCCN(Cc4nc(-c5cccc(Cl)c5)oc4C)C3)CC2)c1 (centres undefined)	-	0	?	-	-	-
COCCCNC(=O)CCCn1c(=O)c2cccn2c2cccnc21	-	0	0	-	-	-
Cc1cccnc1Nc1nc(-c2ccccc2)cs1	0	0	?	?	0	0
COCOCCn1cc(CN2CCS(=O)(=O)N(Cc3ccc(-c4ccncc4)cc3)C(C(C)C)C2=O)nn1 (centres undefined)	-	0	0	-	0	-
COc1ccc(NC(=O)CN(C)C(=O)C2(c3ccccc3)CCCC2)cc1	0	?	?	0	0	0
CN(O)/C=C/C(=O)c1ccc(Br)cc1	0	?	16µM	0	?	?
O=C(Nc1cccc(Cl)c1)NC1CC2CCC1C2 (centres undefined)	0	0	?	0	0	0
O=C(Nc1cc(Cl)ccc1Cl)Nn1cnnc1	0	0	0	0	0	0
C/C(=N\OCc1ccccc1)c1c(O)cc(C(C)C)n(-c2ccccc2)c1=O	0	0	0	?	0	?
Cc1ccc(C2C(C#N)=C(N)Oc3cc4c(cc32)OCO4)cc1 (centres undefined)	?	?	26µM	0	0	?
CCCCC(CCc1ccccn1)C(=O)c1ccccc1 (centres undefined)	0	?	23µM	-	0	?
CC1CCCCN1C(=O)CN1C(=O)NC2(CCCCC2C)C1=O (centres undefined)	0	0	0	0	0	0
O=C(OCCc1ccccc1)c1cc(O)c(O)c(O)c1	0[9.22 µM]	23.1µM	18.4µM	?	0	0
CCOc1ccc2nc(NC(=O)c3ccoc3C)sc2c1	0[9.22 µM]	8.2µM	9.2µM	?	?	0
C=CC[n+]1c(-c2ccc(OC)cc2)csc1NNC(=O)Nc1ccccc1	0	5.2µM	7.3µM	0	0	0
Cc1ccc(CN2CCC(CNC(=O)Nc3c(C)cccc3C)C2)cc1 (centres undefined)	-	0	0	-	-	-
S=c1[nH]c(-c2ccccc2)cn1/N=C/c1cccnc1	0	0	0	0	0	0
CSc1nc(N)c(NC(=O)c2ccc(Br)o2)c(=O)[nH]1	0	?	0	0	0	?
COc1cccc2cc(-c3nc(-c4ccccc4F)no3)c(=O)oc12	-	0	0	-	-	-
O=C(O)c1ccc(-c2noc(-c3ccccc3F)n2)cc1	0	-	-	-	-	0
